For 40 compounds, Potency and activation results are on record in PubChem BioAssay (Tox21).

Each structure is given as a SMILES string. Inconclusive results are not listed. Entries that show only a call come without a potency. Values without a mark were called inactive. Calls of active or inactive are those of the source. Calls come from the whole dose curve.

In the assay the target is Progesterone receptor (Homo sapiens) (UniProt P06401). As to the kind of experiment: qHTS assay to identify small molecule agonists of the progesterone receptor (PR) signaling pathway (AID 1346784). Note: nearly all actives have a fitted effect of over 30% in size. The note with it: PR-UAS-bla HEK293T, beta-lactamase FRET ratio, 16 h; series mostly up to 92.4 µM. The source says: U.S. Tox21 Program National Center for Advancing Translational Sciences [NCATS] NIH Chemical Genomics Center [NCGC] U.S. Environmental Protection Agency [EPA] National Institutes of Environmental Health Sciences [NIEHS] National Toxicology Program [NTP] U.S. Food and Drug Administration [FDA] […] Endocrine disrupting chemicals (EDCs) and their interactions with steroid hormone receptors like PR causes disruption of normal endocrine function. To identify the compounds that activate PR signaling, a PR-UAS-bla GripTite cell line i.e. PR-UAS-bla HEK 293T (Invitrogen, Carlsbad, CA, USA) containing a beta-lactamase reporter gene under the control of an Upstream Activator Sequence (UAS) was used to screen Tox21 10K compound library.
Progesterone receptor (Homo sapiens), sequence (P06401 whole entry, looked up): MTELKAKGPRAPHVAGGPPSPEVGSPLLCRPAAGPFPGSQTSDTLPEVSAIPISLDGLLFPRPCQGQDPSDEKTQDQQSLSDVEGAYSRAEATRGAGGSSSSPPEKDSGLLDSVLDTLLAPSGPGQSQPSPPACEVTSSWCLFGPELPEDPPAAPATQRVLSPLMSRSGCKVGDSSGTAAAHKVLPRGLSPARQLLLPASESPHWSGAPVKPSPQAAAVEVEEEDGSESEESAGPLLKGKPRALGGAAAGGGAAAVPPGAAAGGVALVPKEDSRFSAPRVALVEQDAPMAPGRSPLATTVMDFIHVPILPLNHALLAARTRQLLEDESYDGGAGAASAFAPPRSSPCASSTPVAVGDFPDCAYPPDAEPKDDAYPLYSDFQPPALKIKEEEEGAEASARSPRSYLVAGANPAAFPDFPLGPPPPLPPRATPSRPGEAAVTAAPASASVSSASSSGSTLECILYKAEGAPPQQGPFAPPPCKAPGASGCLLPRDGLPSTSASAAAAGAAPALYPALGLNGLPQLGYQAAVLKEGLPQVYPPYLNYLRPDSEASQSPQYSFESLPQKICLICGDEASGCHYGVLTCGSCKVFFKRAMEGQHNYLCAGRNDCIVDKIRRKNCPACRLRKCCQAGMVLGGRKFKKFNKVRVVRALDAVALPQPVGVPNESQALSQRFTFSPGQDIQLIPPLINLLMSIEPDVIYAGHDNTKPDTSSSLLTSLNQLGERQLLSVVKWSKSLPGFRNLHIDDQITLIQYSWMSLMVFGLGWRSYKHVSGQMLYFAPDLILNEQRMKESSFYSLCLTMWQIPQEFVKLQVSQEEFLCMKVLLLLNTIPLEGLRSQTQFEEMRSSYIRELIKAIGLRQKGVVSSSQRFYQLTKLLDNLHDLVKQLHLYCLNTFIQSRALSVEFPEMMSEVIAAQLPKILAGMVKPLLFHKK
Tox21 Assay Protocol Summary: PR-UAS-bla HEK 293T cells were dispensed at 3,000 cells/5 uL of assay medium containing 2% charcoal stripped FBS per well into black wall/clear-bottom 1536-well plates using a Multidrop Combi (ThermoFisher Scientific, Waltham, MA) dispenser. After the assay plates were incubated at a 37C and 5% CO2 for 6hr, 23 nL of compounds dissolved in DMSO, positive controls or DMSO only was transferred to the assay plate by a Pintool station (Kalypsys, San Diego, CA). The plates were incubated at 37C and 5% CO2 for 16hr. Then 1 uL of LiveBLAzer B/G FRET substrate was added using a BioRAPTR FRD (Flying Reagent Dispenser, Aurora Discovery, San Diego, CA). After the plates were incubated at room temperature for 2 hours, fluorescence intensity was measured by an Envision plate reader (PerkinElmer, Shelton, CT).
`CCCCCCOC(=O)CCCCC(=O)OCCCCCC`: the Potency result is “inactive”. Still for that read-out and setting: the result for `Cc1c(NC(C)C)c(=O)n(-c2ccccc2)n1C` reads “inactive”; that for `COC(=O)c1c(Cl)c(Cl)c(C(=O)OC)c(Cl)c1Cl`, “inactive”. Same read-out and setting: the value for `COc1cc(C(=O)N2CCCCCCC2)cc(OC)c1OC` was “inactive”; that for `OCCCC1CCCCC1` was “inactive”; that for `CC(=O)OCC(CCn1cnc2cnc(N)nc21)COC(C)=O` was “inactive”. Still for that read-out and setting: the value for `C=C1CC[C@H]2C[C@@H]1C2(C)C` was “inactive”; that for `C[C@H]1C[C@@H](O)CC(C)(C)C1` was “inactive”; that for `Nc1c[n+](N2CCOCC2)no1` was “inactive”. Turning to `CC(C(=O)O)c1ccc(CC2CCCC2=O)cc1` (stereo not given), the Potency entry was “inactive”. For `C=CCOCC(CC)(CO)COCC=C`, the Potency entry was “inactive”. Same read-out and setting: the value for `c1ccc(CC2=NCCN2)cc1` was “inactive”; that for `CC[N+](C)(C)c1cccc(O)c1` was “inactive”.

As for `CCOc1ccc(C(=O)OCCN(CC)CC)cc1`, the Potency entry was “inactive”. Turning to `CC(=O)c1ccccc1O`, the Potency entry was “inactive”.

On to `C[C@@H]1CCN(C(=O)[C@H](CCCN=C(N)N)NS(=O)(=O)c2cccc3c2NC[C@H](C)C3)[C@@H](C(=O)O)C1`, for which the Potency entry was “inactive”. On the same count and under the same terms, the result for `COc1ccc2c(c1)CCCC2=O` reads “inactive”; that for `CCOC(=O)c1ccc(C)cc1`, “inactive”. On the same count and under the same terms, the result for `CCCN1CCCC[C@H]1C(=O)Nc1c(C)cccc1C` reads “inactive”. The same measure, in the same setting: the value for `O=C1CCCCCCCCCCCN1` was “inactive”; that for `CCOC(=O)CCC(C)=O` was “inactive”. Regarding `COC(=O)NN`, the Potency result is “inactive”. Still for that read-out and setting: the value for `NS(=O)(=O)c1cc2c(cc1Cl)NC(C1CC3C=CC1C3)NS2(=O)=O` (stereo not given) was “inactive”; that for `CCCCCCCCCCCCCCCCC` was “inactive”; that for `CCCCCCCCS(=O)(=O)Cl` was “inactive”. On the same count and under the same terms, the result for `CC(C)(O)C(=O)c1ccccc1` reads “inactive”; that for `CC(C)(O)C#CC(C)(C)O`, “inactive”. Still for that read-out and setting: the value for `CCOC(=O)c1c(C)n(C)c2ccc(O)cc12` was “inactive”. On to `CCN1CCC[C@H]1CNC(=O)c1cc(S(N)(=O)=O)ccc1OC`, for which the Potency entry was “inactive”.

With `CCCCOCCOCCOCc1cc2c(cc1CCC)OCO2`, the Potency entry is “inactive”. On the same count and under the same terms, the result for `c1ccc([C@H]2CN3CCSC3=N2)cc1` reads “inactive”.

As to `CC(=O)CC(C)C`, the Potency result was “inactive”. With `NS(=O)(=O)c1cc(C(=O)O)cc(N2CCCC2)c1Oc1ccccc1`, the Potency entry was “inactive”. As for `C=CCCCCCCCCC=O`, the Potency entry is “inactive”. The same measure, in the same setting: the value for `CN1CC(=O)NC1=N` was “inactive”. Turning to `CCc1nccnc1CC`, the activation is 0.626% [at 19 µM].

For the compound `C=CCS(=O)(=O)O`, the Potency result is “inactive”.

As to `CC(C)c1cc2c(cc1S(=O)(=O)O)[C@@]1(C)CCC[C@@](C)(C(=O)O)[C@@H]1CC2`, the Potency result was “inactive”. Regarding `CCC(C)S` (stereo not given), the activation was -0.0244% [at 3.27 µM]. Take `NC(=O)c1cn(Cc2c(F)cccc2F)nn1`: the Potency entry is “inactive”.
